A selection: hits, their analogues and other compounds. The true share with any hit is near 9.2%.
SMN2 splice enh: qHTS Assay for Enhancers of SMN2 Splice Variant Expression; 210,000 compounds, 2.8% hits; HEK293 SMN2-luciferase splicing reporter, luminescence, 30-36 h; Potency, µM (series often up to 46.1 µM), without a hit: at the highest dose activity change, positive = activation, usual class: activators; AID 1458, 2008; note: % of control where 0% means no effect; nearly all actives have a fitted effect of over 55% in size
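HEK293 cells carry an SMN2 minigene-luciferase reporter in which exon 7 inclusion puts luciferase in frame. Cells were seeded at 2000 cells/well, attached for 10-12 hours, then exposed to compounds for 30-36 hours at 37C before ONE-Glo luminescence.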
Rab9 prom act: qHTS Assay for Rab9 Promoter Activators; Potency, µM (titrated, usually from 9.22 µM), without a hit: top-dose activation, negative = inhibition, hits mostly activators; 320,000 compounds, 2.8% hits; AID 485297, 2010; Huh7 Rab9 promoter-luciferase reporter, luminescence, 24 h; note: % of control where 0% means no effect; nearly all actives have a fitted effect of over 60% in size
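Quantitative HTS format; Huh7 Rab9-luciferase reporter cells (1500/well) receive compound 2 h post-plating, incubate 24 h at 37 °C, then get luciferase reagent for 10 min before luminescence reading.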
ELG1 DNA repair: qHTS screen for small molecules that inhibit ELG1-dependent DNA repair in human embryonic kidney (HEK293T) cells expressing luciferase-tagged ELG1. HEK293T ELG1-luciferase reporter, luminescence, 16 h; DNA damage induced by 5-fluorouridine. AID 504467, 2011. Potency, µM (highest dose often 46.1 µM), inactives show top-dose activity change, negative = inhibition, actives largely listed as inhibitors. 330,000 compounds, 2.3% hits; note: % is set by controls: 0 for no effect and ±100 for the full control effect; nearly all actives have a fitted effect of over 55% in size
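Overnight (16 hr) co-exposure of 2,000 cells/well to 5-fluorouridine and compound at 37 °C preceded detection. Luciferase was quantified via ONE-Glo luminescence; loss of signal denotes inhibition.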
NPC1 prom act: qHTS Assay for NPC1 Promoter Activators | Huh7 NPC1 promoter luciferase reporter, 24 h | Potency, µM (highest dose often 9.22 µM), inactives show at the highest dose activation, actives largely listed as activators | 320,000 compounds, 2.4% hits | AID 485313, 2010; note: % of control where 0% means no effect; nearly all actives have a fitted effect of over 60% in size
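In 1536-well qHTS, Huh7 cells harboring an NPC1 promoter–luciferase construct received compound for 24 h; activation was quantified by luminescence following luciferase reagent addition.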
ELG1 genotoxic: qHTS screen for small molecules that induce genotoxicity in human embryonic kidney (HEK293T) cells expressing luciferase-tagged ELG1; 330,000 compounds, 1.3% hits; Potency, µM (series often up to 46 µM), for the others: at the top dose activity change, positive = activation, usual class: activators; HEK293T ELG1-luciferase reporter, luminescence, 16 h; note: % of control where 0% means no effect; nearly all actives have a fitted effect of over 60% in size
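Genotoxicity was scored as increased ELG1-luciferase reporter signal, measured by ONE-Glo luminescence (30 min, room temperature). Compound or vehicle exposure of the HEK293T reporter cells lasted 16 hr at 37°C.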
FLuc counter: qHTS profiling assay for firefly luciferase inhibitor/activator using purifed enzyme and Km concentrations of substrates (counterscreen for miR-21 project); AID 588342, 2011; purified FLuc, Km substrates, luminescence inhibition; Potency, µM (top dose mostly 57.5 µM), for inactives: top-dose activity change, negative = inhibition, usual class: inhibitors; 360,000 compounds, 6.9% hits;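 note: plate controls were vehicle for no effect and reference inhibitor for full effect; nearly all actives have a fitted effect of over 55% in size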
Target sequence (P08659 whole entry, looked up): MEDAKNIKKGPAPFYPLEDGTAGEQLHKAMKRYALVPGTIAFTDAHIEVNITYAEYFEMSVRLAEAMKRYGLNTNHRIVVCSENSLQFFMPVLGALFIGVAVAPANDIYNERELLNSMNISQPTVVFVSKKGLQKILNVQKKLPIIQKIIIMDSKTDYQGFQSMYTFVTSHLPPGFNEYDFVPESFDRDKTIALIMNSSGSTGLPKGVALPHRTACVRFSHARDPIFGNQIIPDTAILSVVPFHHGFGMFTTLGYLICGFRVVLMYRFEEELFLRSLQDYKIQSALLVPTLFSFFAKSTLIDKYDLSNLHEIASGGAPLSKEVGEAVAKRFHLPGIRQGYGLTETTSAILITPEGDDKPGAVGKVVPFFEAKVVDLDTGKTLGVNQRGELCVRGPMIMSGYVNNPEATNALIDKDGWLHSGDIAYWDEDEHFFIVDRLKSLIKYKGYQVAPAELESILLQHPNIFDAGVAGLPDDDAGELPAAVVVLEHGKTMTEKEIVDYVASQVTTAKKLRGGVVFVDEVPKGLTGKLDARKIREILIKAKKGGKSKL
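Purified P. pyralis luciferase (10nM final) with 10uM D-luciferin and 10uM ATP (Km levels) in 50mM Tris acetate pH 7.5, 10mM Mg acetate, 0.01% Tween-20, 0.05% BSA; qHTS 6-point titration, ~60 µM downward; luminescence read.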
The depositor's hits bear a star; ? = inconclusive; / = no result given; [ ] = another dose, or the depositor's remark. Calls come from the whole dose curve; as a rule, active = well fitted curve in the direction sought with a large enough effect; inconclusive = small, poorly fitted or top-dose-only effect, or another doubt; inactive = no such curve, though single readings can be large; an effect the other way counts as inactive or inconclusive. Potency is the fitted concentration of half-maximal effect.

SMILES	SMN2 splice enh	Rab9 prom act	ELG1 DNA repair	NPC1 prom act	ELG1 genotoxic	FLuc counter
Cc1cc(C(F)(F)Cl)n2ncc(-c3ccccn3)c2n1	/	-1.7%	-0.7%	5.6%	6.1%	-4.3%
CCOc1ccc(-c2nonc2NC(=O)c2oc3ccc(F)cc3c2C)cc1	/	/	/	/	/	-5.7%
O=[N+]([O-])c1ccc(S(=O)(=O)Nc2ccc(-c3ccc(N4CCOCC4)nn3)cc2)cc1	/	21.1%	?	9.9%	16.9%	26.9µM*
CCc1ccc(C(=O)/C=C/c2ccc([N+](=O)[O-])o2)cc1	-92.2%	-29.3%	?	-10.9%	?	10.7µM*
O=C(O)c1ccccc1N/N=C/C1=C(N2CCOCC2)C(=C\c2ccccc2)/CC1	/	-2.4%	?	3.7%	-3.2%	?
COC(=O)c1ccc(-n2nnc(-c3nc(-c4ccccc4Cl)no3)c2C)cc1	/	/	/	/	/	4.2%
CC(=O)OC1CC(C)N(C(=O)c2ccccc2)c2ccc(C)cc21 (stereo not given)	?	0.8%	0.0%	3.6%	20.6µM*	-0.6%
Cc1nc(N2CCN(c3ccccc3O)CC2)c2c(-c3ccccc3)csc2n1	/	-1.1%	18.3µM*	-3.8%	-25.9%	-8.5%
CC(=O)Nc1ccc(NC(=O)CC(C)n2ccc(C)n2)cc1 (stereo not given)	/	/	/	/	/	-0.5%
COc1ccc(NC(=O)CSc2nc(N)c3cc4c(nc3n2)CCCC4)cc1	22.4µM*	?	14.7%	18.9%	13.4%	1.51µM*
COc1ccccc1OCC(=O)NCC(c1ccc(Cl)cc1)N1CCOCC1 (stereo not given)	/	/	/	/	/	-8.3%
COCCNC(=O)c1ccc2c(c1)CCN2S(C)(=O)=O	-10.8%	0.0%	11.7%	-0.4%	2.3%	3.2%
CCc1ccc(NC(=O)CC2C(=O)N(c3cccc(OC)c3)C(=O)N2C2CCCC2)cc1 (stereo not given)	/	/	/	/	/	-4.1%
Cc1ccc2cc(C#N)c(SCC(=O)NCC3CCCO3)nc2c1 (stereo not given)	-1.3%	-0.5%	14.9%	0.1%	-2.8%	2.7%
O=C(NCCCn1ccnc1)/C(=C\c1ccc(Br)cc1)NC(=O)c1ccccc1F	/	2.0%	-0.6%	-2.7%	-6.5%	-3.8%
Cc1cccc(CSc2nc3nc(C)cc(C)n3n2)c1	/	0.3%	?	-1.6%	8.6%	-3.6%
COc1ccc(NC(=O)Nc2nccs2)cc1	14.1µM*	21.0%	?	4.6%	?	6.75µM*
CCC(=O)Nc1cccc(C(=O)/C=C/c2ccc(F)cc2)c1	-62.1%	-13.6%	-3.2%	-3.9%	-20.1%	15.1µM*
Cc1cc(NC(=O)c2cc(-c3ccc(OC(C)C)cc3)nc3ccccc23)no1	/	19.2%	-26.3%	18.8%	6.0%	3.01µM*
Cc1cc(=O)[nH]c(SCC(=O)Nc2nc(-c3ccccc3)cs2)n1	-13.4%	2.3%	?	9.6%	-2.1%	-10.9%
Cc1ccc(NC(=O)c2c(C)nc(Nc3nc4ccccc4o3)nc2C)cc1	-8.2%	-1.2%	10.9%	-0.6%	1.7%	0.7%
COc1ccc(NC(=O)Nc2cccs2)cc1OC	-7.5%	19.8%	?	18.2%	?	21.3µM*
CC1CC1C(=O)OCc1cc(=O)n2cc(Br)ccc2n1 (stereo not given)	12.6%	3.55µM*	?	2.51µM*	?	9.53µM*
CCCCN(CC)C(=O)c1nn(C)c2c1CSc1ccccc1-2	/	/	/	/	/	6.0%
Cc1cccc(-n2ncc(C(=O)N3CCN(Cc4ccccc4)CC3)c2C2CCN(C(=O)OC(C)(C)C)CC2)c1	/	/	/	/	/	6.3%
SMILES	SMN2 splice enh	Rab9 prom act	ELG1 DNA repair	NPC1 prom act	ELG1 genotoxic	FLuc counter
O=C(NC1CC(=O)N(c2ccc3c(c2)OCCO3)C1)c1c(F)cccc1Cl (stereo not given)	/	/	/	/	/	-3.8%
Fc1ccccc1-c1nc2ccccc2[nH]1	/	1.78µM*	?	3.55µM*	?	9.53µM*
Cc1cccc(NC(=O)CSc2cn(CC(=O)N3CCOCC3)c3ccccc23)c1C	/	/	/	/	/	-1.5%
Cc1ccc(S(=O)(=O)NCC(c2ccc(N(C)C)cc2)N2CCc3ccccc32)cc1C (stereo not given)	/	/	/	/	/	1.1%
COc1cccc(Cn2cccc(NC(=O)Nc3ccc(C#N)cc3)c2=O)c1	-59.8%	-2.7%	-14.9%	-15.1%	-2.7%	?
Cc1ccc(NC(=O)c2oc3ccc(S(=O)(=O)N4CCC5(CC4)OCCO5)cc3c2C)c(C)c1	/	/	/	/	/	2.9%
COc1ccc(/C=C2\SC(=S)N(CCC(=O)NCCCn3ccnc3)C2=O)cc1	/	-7.5%	11.9%	1.2%	0.4%	19µM*
OC(COc1ccc2cc(Br)ccc2c1)CN1CCCC1 (stereo not given)	6.4%	13.6%	?	10.2%	?	12µM*
COc1ccc(OC)c(NC(=O)Nc2ccc3c(c2)CCC3)c1	/	0.7%	-2.8%	2.3%	-4.7%	26.9µM*
Cc1cccc(OCC(=O)Nc2cccc(C(=O)Nc3ccccc3C(=O)O)c2)c1	17.6%	-1.5%	10.8%	0.7%	-1.6%	?
Cc1ccc(NC(=O)CSc2nccn2-c2ccccc2)cc1	/	/	/	/	/	-12.3%
Cc1cc(NC(=O)COC(=O)C2CC2)ccc1Br	/	-2.7%	21.5%	-5.2%	1.8%	8.49µM*
O=C(Nc1ccc2oc(-c3cccnc3)nc2c1)c1cc2ccccc2o1	-21.3%	3.0%	18.4µM*	9.1%	-17.9%	?
CCN(CCCNC(=O)CSc1cc(=O)n(C)c2cc(Cl)ccc12)c1ccccc1	-1.3%	/	/	/	/	-15.4%
CCn1c(C)cc(/C=C2\NC(=O)N(Cc3ccccc3)C2=O)c1C	-4.7%	3.3%	?	8.2%	0.0%	-15.4%
COCCn1c(C)cc(/C=C2/SC(=O)N(C(C)C(=O)OC)C2=O)c1C (stereo not given)	/	1.58µM*	?	1.41µM*	8.2µM*	2.39µM*
Cc1ccc(NC(=O)CCN2C(=O)NC3(CCCC3)C2=O)c(C)c1	/	-0.4%	1.1%	-4.7%	1.2%	/
Cc1ccc(Sc2ccc(N3CCCC(C(=O)Nc4ccc(F)cc4)C3)nn2)cc1 (stereo not given)	-2.3%	/	/	/	/	-15.6%
COc1ccc(C2C=C(c3ccccc3)Nc3nnnn32)cc1 (stereo not given)	3.1%	?	?	3.98µM*	12.6%	3.4%
COC(=O)CCC(=O)c1oc2ccc(Br)cc2c1N	10.6%	19.1%	?	20.9%	?	7.57µM*
COc1ccc(OCc2cc(C(=O)N(Cc3nccn3C)C(C)C)no2)c2ccccc12	/	3.16µM*	?	?	12.9%	13.5µM*
